For 26 compounds, growth results are on record in PubChem BioAssay (NCI).

This is part of a sample that, as a whole, favours compounds with a hit. Of some 83,000 tested, about 20% had one in any assay.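 Percent growth is the endpoint: 0 to 100 indicates growth inhibition (40 means 60% inhibition), 0 means no net growth, and negative values indicate cell death.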 A number with no mark means an inactive call. Active and inactive are the calls of the source. The calls were made as follows: active = growth percent below 10; inactive = the rest.

For the assay, the system named is HL-60(TB) leukemia. The assay is described as follows: NCI-60 one-dose screen, 48 h (100 = growth as untreated, 0 = no growth, -100 = all killed). Particulars: 10 µM unless noted.
On to `CC1(C)CCC(C)(C)NC(=S)N1`, for which the growth is 89.3%.
The result for `COc1ccc(Cl)cc1NC(N)=S` reads 101%; that for `COc1cc(C2C(C(=O)c3cccs3)=C(O)C(=O)N2CCN2CCOCC2)cc(OC)c1OC` (stereo unspecified), 120%; that for `COc1cc(CNC(=O)c2ccsc2Nc2ccnc(C(F)(F)F)c2)ccc1O`, 102%.
In the case of `CC(=O)Cc1nsc(NC(=O)c2cc(-c3cc(Cl)ccc3Cl)oc2C)n1`, the growth is 94.3%.
The result for `COc1ccc2nc3ccccc3c(NCCNCC(C)O)c2c1` (stereo unspecified) reads 14.2%; that for `COc1cc2nc(N3CCCC3)nc(NCC3CCCCC3)c2cc1OC`, -57.2% (active).
The result for `C/C=C(\C)C(=O)NC1=CC[C@@]2(C)C(=CCC3C2CC[C@@]2(C)C3CC[C@@H]2C(C)N(C)C)C1=O` (stereo partly specified) reads 8.53% (active); that for `CCOC(=O)C/C(=N\Nc1cc(=O)[nH]c2ccc(C)cc12)C(=O)OCC`, 92%.
The figure for `CCOC(=O)c1c(-c2ccc(OC)cc2)c(C#N)c2c(C#N)c(N)nn2c1N` is -40.4% (active); for `COc1cc(-c2c3c(cn2S(=O)(=O)c2ccccc2)-c2nc(N)sc2CC3)cc(OC)c1OC` it is 13.2%.
As for `Cc1ccc(N)cc1[N+](=O)[O-]`, the growth is 96.5%.
The result for `O=C1N=c2cc3c(cc2=C/C1=C/c1sc(=S)n(CCc2ccc(O)cc2)c1O)OCCO3` reads 48.1%; that for `O=C1C(Cl)=C(Nc2ccc3c(c2NC2=C(Cl)C(=O)c4ccccc4C2=O)C(=O)c2ccccc2C3=O)C(=O)c2ccccc21`, -8.26% (active).
Consider `CCOC(=O)c1sc(NC(=O)CN2CCC(Cc3ccccc3)CC2)nc1C`, for which the growth is 92%.
The result for `CC(C)c1cc(C(=O)O)c(O)c(C(C)C)c1.CC(C)c1cc(C(=O)O)c(O)c(C(C)C)c1.[Mn]` reads 94.2%; that for `C=CC(COC(c1ccccc1)(c1ccccc1)c1ccccc1)N(CC)CC` (stereo unspecified), 48.1%; that for `COc1ccc(C(=O)/C=C/c2cc(-c3ccc4c(c3)OCO4)n[nH]2)cc1OC`, 42.9%.
The result for `COc1ccc(-c2csc(-c3cc(Cl)cc(Cl)c3Cl)n2)cc1` reads 93.6%; that for `O=c1[nH]c(-c2cn(-c3ccc(Cl)cc3)nn2)nc2ccccc12`, 100%; that for `CC1(C)C(=O)/C(=C\c2cccnc2)C[C@]2(C)[C@H]3CC=C4[C@@H]5C[C@@](C)(C(=O)O)CC[C@]5(C)CC[C@@]4(C)[C@]3(C)CC[C@@H]12`, 104%.
The result for `CCN(CC)c1ccc(C(=N)c2ccc(N(C)C)cc2)cc1` reads 11.1%; that for `O=c1[nH]c(Cl)nc2c1cnn2-c1ccccc1`, -2.45% (active); that for `C=C1CC[C@@H]2[C@](C)(COC(C)=O)[C@H](OC(C)=O)CC[C@@]2(C)[C@@H]1CC(Nc1ccc(S(=O)(=O)Nc2ncccn2)cc1)C1=CCOC1=O` (stereo partly specified), -17.2% (active).
On to `O=C(NN=C1CCCCC1)C(=O)NN=C1CCCCC1`, for which the growth was 81.5%.
As for `Cn1nc(-c2ccccc2)c2c(-c3ccccc3)onc2c1=O`, the growth is 1.23% (active).
